# The supplement of paper PMC8728848
# This is one part of a sample in which the strongest signals are shown more often than they occur.
# How the values were obtained:
# Assay in all cases: glycan array binding signal (z-score within array); higher = stronger binding
# Conditions in all cases: glycan notation: IUPAC condensed, linker removed
# [1] = target: Fuc(a1-2)Gal(b1-3)GlcNAc(b1-2)Man(a1-3)[Fuc(a1-2)Gal(b1-3)GlcNAc(b1-2)Man(a1-6)]Man(b1-4)GlcNAc(b1-4)GlcNAc
# In short: (§1)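 The binding signal is a Z-score computed within each array and averaged over linkers. Arrays of the same protein sequence at different concentrations or buffers were also averaged together. Data originate from 3228 arrays in the Consortium for Functional Glycomics database, kept only where the protein sequence was available.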
# [2] = target: Fuc(a1-2)Gal(b1-3)[Fuc(a1-4)]GlcNAc(b1-2)Man(a1-3)[Fuc(a1-2)Gal(b1-3)[Fuc(a1-4)]GlcNAc(b1-2)Man(a1-6)]Man(b1-4)GlcNAc(b1-4)[Fuc(a1-6)]GlcNAc(b1-4)[Fuc(a1-6)]GlcNAc
# In short: as §1
# [3] = target: Fuc(a1-2)Gal(b1-4)GlcNAc(b1-2)Man(a1-3)[Fuc(a1-2)Gal(b1-4)GlcNAc(b1-2)Man(a1-6)]Man(b1-4)GlcNAc(b1-4)GlcNAc
# In short: as §1
# [4] = target: Fuc(a1-2)Gal(b1-4)[Fuc(a1-3)]GlcNAc(b1-3)GalNAc
# In short: as §1
# [5] = target: Fuc(a1-2)[Gal(a1-3)]Gal(b1-3)GalNAc(b1-3)Gal(a1-4)Gal(b1-4)Glc
# In short: as §1
# [6] = target: Fuc(a1-2)[Gal(a1-3)]Gal(b1-3)GlcNAc(b1-2)Man(a1-3)[Fuc(a1-2)[Gal(a1-3)]Gal(b1-3)GlcNAc(b1-2)Man(a1-6)]Man(b1-4)GlcNAc(b1-4)[Fuc(a1-6)]GlcNAc
# In short: as §1
# [7] = target: Fuc(a1-2)[GalNAc(a1-3)]Gal(b1-3)GalNAc(a1-3)[Fuc(a1-2)]Gal(b1-4)GlcNAc
# In short: as §1
# [8] = target: Fuc(a1-2)[GalNAc(a1-3)]Gal(b1-3)GlcNAc(b1-2)Man(a1-3)[Fuc(a1-2)[GalNAc(a1-3)]Gal(b1-3)GlcNAc(b1-2)Man(a1-6)]Man(b1-4)GlcNAc(b1-4)GlcNAc
# In short: as §1
# [9] = target: Fuc(a1-2)[GalNAc(a1-3)]Gal(b1-4)GlcNAc(b1-2)Man
# In short: as §1
# [10] = target: Fuc(a1-2)[GalNAc(a1-3)]Gal(b1-4)GlcNAc(b1-6)GalNAc
# In short: as §1
# [11] = target: Fuc(a1-3)[Gal(b1-4)]GlcNAc(b1-6)GalNAc
# In short: as §1
# Fuc(b1-3)GlcNAc = target: Fuc(b1-3)GlcNAc
# In short: as §1
# Gal(a1-3)Gal = target: Gal(a1-3)Gal
# In short: as §1
# [12] = target: Gal(a1-3)Gal(b1-4)[Fuc(a1-3)]GlcNAc
# In short: as §1
# [13] = target: Gal(a1-4)Gal(b1-4)GlcNAc(b1-2)Man(a1-3)[Gal(a1-4)Gal(b1-4)GlcNAc(b1-2)Man(a1-6)]Man(b1-4)GlcNAc(b1-4)GlcNAc
# In short: as §1
# [14] = target: Gal(b1-3)GlcNAc(b1-3)Gal(b1-4)GlcNAc(b1-3)Gal(b1-4)GlcNAc(b1-2)[Gal(b1-3)GlcNAc(b1-3)Gal(b1-4)GlcNAc(b1-3)Gal(b1-4)GlcNAc(b1-6)]Man(a1-6)[Gal(b1-3)GlcNAc(b1-3)Gal(b1-4)GlcNAc(b1-3)Gal(b1-4)GlcNAc(b1-2)Man(a1-3)]Man(b1-4)GlcNAc(b1-4)[Fuc(a1-6)]GlcNAc
# In short: as §1
# [15] = target: Gal(b1-3)GlcNAc(b1-3)GalNAc
# In short: as §1
# [16] = target: Gal(b1-3)[Neu5Ac(a2-6)]GlcNAc(b1-4)Gal(b1-4)Glc
# In short: as §1
# Gal(b1-4)Gal = target: Gal(b1-4)Gal
# In short: as §1
# [17] = target: Gal(b1-4)GlcNAc(b1-2)Man(a1-3)[Gal(b1-4)GlcNAc(b1-2)Man(a1-6)]Man(b1-4)GlcNAc(b1-4)[Fuc(a1-6)]GlcNAc
# In short: as §1
# [18] = target: Gal(b1-4)GlcNAc(b1-2)[Gal(b1-4)GlcNAc(b1-4)]Man(a1-3)[GlcNAc(b1-4)][Gal(b1-4)GlcNAc(b1-2)[Gal(b1-4)GlcNAc(b1-6)]Man(a1-6)]Man(b1-4)GlcNAc(b1-4)GlcNAc
# In short: as §1
# [19] = target: Gal(b1-4)GlcNAc(b1-3)Gal(b1-3)GlcNAc
# In short: as §1
# [20] = target: Gal(b1-4)GlcNAc(b1-3)Gal(b1-4)GlcNAc(b1-2)Man(a1-3)[Gal(b1-4)GlcNAc(b1-3)Gal(b1-4)GlcNAc(b1-2)Man(a1-6)]Man(b1-4)GlcNAc(b1-4)[Fuc(a1-6)]GlcNAc
# In short: as §1
# [21] = target: Gal(b1-4)GlcNAc(b1-3)Gal(b1-4)GlcNAc(b1-2)[Gal(b1-4)GlcNAc(b1-3)Gal(b1-4)GlcNAc(b1-6)]Man(a1-6)[Gal(b1-4)GlcNAc(b1-3)Gal(b1-4)GlcNAc(b1-2)Man(a1-3)]Man(b1-4)GlcNAc(b1-4)GlcNAc
# In short: as §1
binder,measurement,setting,value
PX14375l-pdi-526-25-526 (Parabacteroides distasonis) (protein) DEEPKSTLTDVAYYKTQSQMESNVNYLYRTGAIGSYVDFGSAYIGPFASIQEELTGYFSNSYEGQEIVCRYTRELTRQQNTMQLASKMDKVWDDCYRGINVANGAIKHMPEVPMDQATADRLTAEAKFFRAFNYFYLVKTFGAVPFYTDPYELAENMELPRTETSTIYNQIESDLKDAMNVLPEATFAANGHRITKYVAAMTLTDVYMYQHKYAEAAETVRIVVNSNHKLTTNDDLAMNSAFNKLRSTDDLDEAIYAYEYDNQISPSNWLPTYAFDGDASSNGLFGTYAITQKVHGPNDRYLNIYESNDLRRQPNQFYHWTYTNPKTGKVWNSVGNAACCWYYYDEDALLTTGRGTKDWNVYRYAEALLDAAESIAQSTGVTAEAAGYLAQVKARANMEGKTAAEIASSLQSMGKQAFIEECWTERLRELPLEFKMWDMCVRTGMFPNISETTPGQVTYIPLVGAKNASGATIKESDLLWPLSVNEIQRNPSLTQNEGYSAK,glycan array binding signal (z-score),[1],-0.052
same,glycan array binding signal (z-score),[2],0.236
same,glycan array binding signal (z-score),[3],3.23
same,glycan array binding signal (z-score),[4],3.32
same,glycan array binding signal (z-score),[5],-0.21
same,glycan array binding signal (z-score),[6],0.373
same,glycan array binding signal (z-score),[7],-0.255
same,glycan array binding signal (z-score),[8],2.42
same,glycan array binding signal (z-score),[9],-0.233
same,glycan array binding signal (z-score),[10],-0.22
same,glycan array binding signal (z-score),[11],2.66
same,glycan array binding signal (z-score),Fuc(b1-3)GlcNAc,-0.225
same,glycan array binding signal (z-score),Gal(a1-3)Gal,-0.181
same,glycan array binding signal (z-score),[12],-0.3
same,glycan array binding signal (z-score),[13],1.19
same,glycan array binding signal (z-score),[14],8.4
same,glycan array binding signal (z-score),[15],-0.323
same,glycan array binding signal (z-score),[16],-0.125
same,glycan array binding signal (z-score),Gal(b1-4)Gal,-0.301
same,glycan array binding signal (z-score),[17],0.272
same,glycan array binding signal (z-score),[18],3.87
same,glycan array binding signal (z-score),[19],-0.16
same,glycan array binding signal (z-score),[20],4.03
same,glycan array binding signal (z-score),[21],4.11
